Test results from PubChem BioAssay (NCI).
About 83,000 compounds went through this panel and 20% of them were active in at least one assay; those are over-represented in the sample as a whole.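 Percent growth is the endpoint: 0 to 100 indicates growth inhibition (40 means 60% inhibition), 0 means no net growth, and negative values indicate cell death.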 Unmarked numbers belong to inactive results. The source made the active and inactive calls. How the source made its calls: active means growth percent below 10; inactive means the rest.

How the values were obtained:
Assay in all cases: NCI-60 one-dose screen, 48 h (100 = growth as untreated, 0 = no growth, -100 = all killed)
Details in all cases: 10 µM unless noted
NCI-H23 lung = test system: NCI-H23 lung
NCI-H226 lung = test system: NCI-H226 lung
NCI-H322M lung = test system: NCI-H322M lung
HOP-62 NSCLC = test system: HOP-62 NSCLC
NCI-H460 lung = test system: NCI-H460 lung
HOP-92 NSCLC = test system: HOP-92 NSCLC
NCI-H522 lung = test system: NCI-H522 lung
A549/ATCC NSCLC = test system: A549/ATCC NSCLC
786-0 renal = test system: 786-0 renal
COLO 205 colon = test system: COLO 205 colon

Compound	growth (NCI-H23 lung)	growth (NCI-H226 lung)	growth (NCI-H322M lung)	growth (HOP-62 NSCLC)	growth (NCI-H460 lung)	growth (HOP-92 NSCLC)	growth (NCI-H522 lung)	growth (A549/ATCC NSCLC)	growth (786-0 renal)	growth (COLO 205 colon)
CCN(CC)c1ccc(C(=O)c2ccc(N(CC)CC)cc2)cc1	3.77% (active)	48.5%	54.7%	29.2%	6.72% (active)	51.2%	3.66% (active)	31.9%	4.16% (active)	-29% (active)
CCN(CCNc1ccc(C)c2sc3ccccc3c(=O)c12)CC(C)(C)O	86.7%	96.7%	90.4%	82.8%	30.3%	50.9%	74.2%	40.8%	70.4%	67.8%
CNC(=O)c1cc(Oc2cccc3nc(Nc4ccc(F)c(Cl)c4)ccc23)ccn1	70%	46.9%	76.6%	50.5%	62.5%	77.9%	40%	42.1%	42.6%	43.7%
COc1cccc(-c2nn(-c3ccccc3)cc2-c2ccnc(NCCNC(=O)c3ccccc3)c2)c1	61.4%	70.4%	109%	60.7%	63.7%	52.8%	56.7%	41.8%	54.4%	62.6%
COC(=O)[C@]12CC[C@@H](C)[C@H](C)[C@@H]1C1=CC[C@@H]3[C@@]4(C)C(C=O)=C[C@@](C)(COC(=O)/C=C/c5ccccc5)[C@@H]4[C@H](O)C[C@@]3(C)[C@]1(C)CC2	10.4%	10.1%	42%	-5.38% (active)	-19.1% (active)	-5.49% (active)	-16.3% (active)	3.82% (active)	-5.1% (active)	-37% (active)
CC1OC(O[C@H]2/C=C/C=C/C=C/C=C/C=C/C=C/C=C/[C@H](C)[C@@H](O)[C@@H](C)[C@H](C)OC(=O)CC(O)CC(O)CCC(O)C(O)CC(O)C[C@]3(O)C[C@H](O)C(C(=O)O)C(C2)O3)C(O)[C@H](N)C1O (stereo not given in full)	-29.7% (active)	-9.69% (active)	20%	-82.5% (active)	-55.5% (active)	18.6%	16.2%	-89.9% (active)	-80% (active)	38.5%
C=C1C(=O)O[C@H]2[C@H]1CC/C(COC(=O)C(=O)c1c[nH]c3ccc(OC)cc13)=C\CC[C@@]1(C)O[C@@H]21	-28.1% (active)	-68.3% (active)	-70.5% (active)	-71.3% (active)	-53.9% (active)	-77.2% (active)	-61.3% (active)	-62.7% (active)	-91% (active)	-68.6% (active)
Cc1cccc(Cc2cnc(NC(=O)c3ccc4nnsc4c3)s2)c1	92.7%	102%	97.4%	79.8%	114%	74.7%	77%	96.2%	96%	94.8%
CCN(CC)c1ccc2nc3c4ccccc4c(=NC(=O)c4ccccc4-c4c5ccc(N(CC)CC)cc5[o+]c5cc(N(CC)CC)ccc45)cc-3oc2c1	10.9%	76.5%	11.6%	17.4%	-54.1% (active)	1.45% (active)	-5.73% (active)	14.5%	-28.3% (active)	-80.1% (active)
COc1ccc(C(=O)Nn2c(NCC(=O)N3c4ccccc4Sc4ccccc43)nnc2-c2ccc(O)cc2)cc1	94.4%	101%	104%	103%	110%	87.9%	92.2%	97.5%	100%	112%
COc1cc(C2CC(=O)Nc3c2c(C)nn3-c2nc3ccccc3[nH]2)c(OC)c(OC)c1OC (stereo not given)	82.6%	89.7%	95.2%	44.3%	39%	75.7%	33.3%	43.2%	27.6%	41.2%
CC1(C)CC(=O)CC2(C1)N=C(N)Nc1nc3ccccc3n12 (stereo not given)	101%	95.6%	117%	119%	111%	87.3%	69.6%	97.9%	107%	102%
O=C1C=C[C@]2(C[C@@H](c3cccc(C(F)(F)F)c3)O[C@@H](c3cccc(C(F)(F)F)c3)O2)O1	50.1%	-72.7% (active)	74.3%	4.06% (active)	1.85% (active)	-5.73% (active)	-78.8% (active)	27.3%	-88.8% (active)	12.1%
CC(C)CC(NC(=O)CN(Cc1ccccc1)S(C)(=O)=O)C(=O)O (stereo not given)	93.1%	104%	93.8%	96%	98.7%	-0.442% (active)	103%	96.5%	93.6%	112%
COC(=O)c1c2c(c(C)[n+]([O-])c1C)C(=O)C(NCc1ccc(F)c(Cl)c1)=CC2=O	16.3%	84.3%	3.24% (active)	28.3%	7.33% (active)	19%	-26.6% (active)	1.3% (active)	-93.5% (active)	-75.5% (active)
FC(F)(F)c1cc(Nc2ccc3cc(OCCCN4CCOCC4)ccc3n2)ccc1Cl	36%	68.2%	66.4%	12.3%	6.76% (active)	26.1%	-22.1% (active)	28.3%	-64.5% (active)	-69.3% (active)
CS(=O)c1cccc(-c2ccc3nc(N)n(-c4ccc(C(F)(F)F)cc4)c(=O)c3c2)c1 (stereo not given)	102%	90.9%	103%	98%	102%	66.1%	80.8%	93.4%	97.1%	105%
COc1cc(/C=C/C(=O)c2c(C)nc3ccccc3c2/C=C/c2ccc(C)cc2)cc(OC)c1OC	24.4%	28.9%	57.5%	28.7%	-22.1% (active)	69.7%	24.1%	73.1%	28.4%	46.2%
CCCCCCCOc1c(OC)cc(C2CC(=O)Nc3c2c(C)nn3-c2nc3ccccc3[nH]2)cc1OC (stereo not given)	-2.79% (active)	-38.7% (active)	2.06% (active)	-22.6% (active)	-26.8% (active)	-8.34% (active)	-40.7% (active)	1.6% (active)	4.68% (active)	3.24% (active)
Cc1c2c(c(C)c3c1oc1cc(O)ccc13)C(=O)N(CCN1CCCCC1)C2=O	94.6%	88.5%	85.9%	80%	38.7%	92.4%	94.1%	81.2%	71.7%	85.8%
O=c1cc(-c2ccc(Cl)cc2)[nH]c2ccccc12	83.2%	87%	92.3%	79.3%	90.8%	73.3%	80.9%	91.2%	82.4%	99.7%
